Data as given in the supplement of paper PMC6555819.

Columns and labels:
Assay in all cases: PBM binding z-score (relative to random genomic background probes); higher = stronger binding; sequences stand for … in GC…GCGATTGACAGCGTAGAATGAAGG
[1] = test system: PPARg:RXRa DBDmut IVT, anti-RXR (DBD mutation: RXRa K156A/R161A, NR concentration 270 nM, RXRa partner concentration 90 nM)
In short: (§1)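 On custom Agilent 4×180K arrays, double-stranded probes with 34-nt variable regions carried direct-repeat seeds, single-nucleotide variants, half-site ablations or random human genomic background. Ligand-free nuclear receptor dimers were applied for 1 h, and binding was read with antibodies against each partner (one per run). Binding z-scores come from regression-normalized fluorescence, with the random background probes as reference.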

[2] = test system: PPARg:RXRa IVT, anti-PPARg (NR concentration 270 nM, RXRa partner concentration 90 nM)
In short: as §1

[3] = test system: PPARg DBDmut:RXRa IVT, anti-PPARg (DBD mutation: PPARg1 K132A/R137A, NR concentration 270 nM, RXRa partner concentration 90 nM)
In short: as §1

[4] = test system: PPARg DBDmut IVT, anti-PPARg (DBD mutation: PPARg1 K132A/R137A, NR concentration 270 nM)
In short: as §1

[5] = test system: PPARg homodimer (NR concentration 180 nM)
In short: as §1

[6] = test system: PXR:RXRa (NR concentration 270 nM, RXRa partner concentration 90 nM)
In short: as §1

[7] = test system: PXR homodimer (NR concentration 270 nM)
In short: as §1

[8] = test system: RARa:RXR (NR concentration 270 nM, RXRa partner concentration 90 nM)
In short: as §1

[9] = test system: RARa homodimer (NR concentration 270 nM)
In short: as §1

[10] = test system: RARb:RXRa (NR concentration 270 nM, RXRa partner concentration 90 nM)
In short: as §1

[11] = test system: RARb homodimer (NR concentration 270 nM)
In short: as §1

[12] = test system: RARg:RXRa (NR concentration 270 nM, RXRa partner concentration 90 nM)
In short: as §1

[13] = test system: RARg homodimer (NR concentration 270 nM)
In short: as §1

[14] = test system: RXRa DBDmut IVT, anti-RXR (DBD mutation: RXRa K156A/R161A, NR concentration 90 nM)
In short: as §1

[15] = test system: RXRa homodimer (NR concentration 180 nM)
In short: as §1

[16] = test system: THRa:RXRa (NR concentration 90 nM, RXRa partner concentration 90 nM)
In short: as §1

[17] = test system: THRa homodimer (NR concentration 90 nM)
In short: as §1

[18] = test system: VDR homodimer (NR concentration 270 nM)
In short: as §1

Sequence | PBM binding z-score [1] | PBM binding z-score [2] | PBM binding z-score [3] | PBM binding z-score [4] | PBM binding z-score [5] | PBM binding z-score [6] | PBM binding z-score [7] | PBM binding z-score [8] | PBM binding z-score [9] | PBM binding z-score [10] | PBM binding z-score [11] | PBM binding z-score [12] | PBM binding z-score [13] | PBM binding z-score [14] | PBM binding z-score [15] | PBM binding z-score [16] | PBM binding z-score [17] | PBM binding z-score [18]
TCATATAGGTTAAAGGTGAAAGTCGGTGTGGTAA | 6.74 | 6.73 | 2.27 | 1.26 | 3.22 | 3.73 | 0.749 | 6.33 | 2.29 | 2.9 | 2.56 | 3.92 | 1.76 | 1.94 | 5.99 | 2.62 | 0.942 | 0.81
CGTCCAAGGTCCATGCTAGGTCAGTGAAAGCATT | 0.0985 | 0.351 | -0.956 | -1 | 0.21 | 0.422 | -0.0884 | 1.35 | -0.265 | 1.7 | 2.62 | 1.41 | 1.22 | 1.41 | 0.238 | 2.73 | 0.766 | 1.07
TAGCCTCGGTCATTCAGGGGCCAGTATAGAAAGC | -0.712 | 0.476 | 0.246 | -0.322 | 0.0789 | -0.0122 | -0.574 | 0.667 | -0.375 | 2.68 | 2.44 | 3.5 | 3.37 | -0.617 | 0.151 | 1.46 | -0.717 | -0.088
CGTCCAAGGTCAATTCTAGGTCAGTGAAAGCATT | 3.48 | 4.72 | 0.615 | 0.0326 | 7.64 | 4.96 | 1.82 | 6.11 | 1.9 | 5.19 | 5.03 | 7.43 | 6.42 | 3.52 | 4.75 | 4.64 | 3.17 | 2.76
CCTACTGGGCCAAGGTCATAGATCAGTCAAAGCA | 3.5 | 4.88 | 0.145 | -0.588 | 2.21 | 3.28 | 0.536 | 4.12 | 0.339 | 3.23 | 3.17 | 3.62 | 2.88 | 0.741 | 3.51 | 3.38 | 2.25 | 1.92
TATACTGGGTCAAAGGCCAGAGTACGAATGTCGA | 6.17 | 7.37 | 3.19 | 3.85 | 5.01 | 2.33 | 0.331 | 3.3 | 0.721 | 3.59 | 2.9 | 3.96 | 3.88 | 0.958 | 3.99 | 2.24 | 0.212 | 1.37
ACTAGTTGGTCAGCTGGGGTCACACACAATTCGG | 1.23 | 2.46 | 0.596 | -0.0449 | 2.5 | 5.82 | 1.23 | 6.17 | 0.784 | 3.33 | 4.07 | 4.45 | 3.92 | 1.28 | 5.58 | 4.71 | 3.54 | 3.33
ATATGTAGGTTAGCTGGGGTCATTCCGACTAGGC | 6.8 | 5.93 | 1.65 | 0.994 | 3.16 | 6.18 | 3.73 | 5.3 | 0.761 | 2.99 | 3.77 | 4.05 | 2.78 | 1.93 | 5.24 | 4.98 | 3.21 | 5.2
CATACTAGGTCAAAGGTCAAAGTCGAGCCAACCA | 7.72 | 8.62 | 2.89 | 3.65 | 3.93 | 6.81 | 1.91 | 8.63 | 1.65 | 5.97 | 5.51 | 8.9 | 7.33 | 3.12 | 9.95 | 4.98 | 2.11 | 3.51
AGAATGAGGTTAAGATTAGGGAAACAGAATACAT | 2.37 | 2.53 | 0.926 | 1.13 | 1.38 | 1.24 | 0.222 | 2.11 | 1.36 | 1.91 | 0.693 | 1.98 | 1.56 | 1.13 | 2.57 | 2.63 | 0.72 | 0.435
TAGCCTAGGTCATGCGGGTCAGTATAGTGTCGGC | 2.38 | 3.65 | 0.284 | -0.506 | 1.03 | 3.67 | 1.56 | 3.45 | -0.237 | 4.05 | 4.27 | 4.91 | 4.9 | 1.07 | 4.2 | 3.75 | 1.35 | 2.26
CAAACTAGGTCACGAAAGGTCAAAGTGGAATGAC | 8.3 | 9.14 | 4.86 | 3.3 | 6.09 | 7.22 | 2.33 | 7.85 | 4.81 | 5.72 | 5.92 | 7.79 | 8.41 | 2.4 | 8.35 | 5.24 | 2.81 | 3.84
TAGCCTCGGTCATTGGGCCAGTATAGTACGCATC | 0.608 | 1.16 | -0.424 | -0.786 | -0.222 | -0.491 | -0.977 | -0.492 | -0.437 | 2.33 | 1.53 | 1.54 | 2.62 | -0.363 | 0.223 | 0.029 | -0.772 | -0.289
ATATGTAGGTTATCGGGTCATTCATTTTGCGCAT | 7.75 | 7.84 | 5.27 | 4.21 | 4.1 | 3.39 | 1.23 | 3.75 | 2.1 | 2.43 | 3.18 | 3.28 | 2.49 | 1.65 | 3.49 | 3.53 | 2.79 | 3
CTAACTAGGTCACGAAAGGTCAAAGTCGAATGAC | 8.88 | 9.03 | 2.32 | 2.06 | 5.96 | 6.97 | 3.14 | 7.47 | 2.75 | 5.6 | 5.7 | 7.92 | 8.55 | 2.56 | 8.14 | 5.08 | 2.55 | 3.54
CCTACTGGGCCAAAGGTCATAGATTCCAATGCTC | 5.3 | 7.19 | 0.0659 | -0.0407 | 4.53 | 5.14 | 1.46 | 6.41 | 1.47 | 4.4 | 4.32 | 5.69 | 4.78 | 1.1 | 6.28 | 3.22 | 0.866 | 2.27
AGTCGGAGGACAAAGGTCAGAGCTACGCCAGTGA | 0.569 | 3.68 | 0.374 | -0.0334 | 3.93 | 3.98 | 0.166 | 5.06 | 1.59 | 4.31 | 4.3 | 6.16 | 5.52 | 0.767 | 5.6 | 3.63 | 0.663 | 1.37
CCTAGATGGTCAGGAGGTCACACACCGGATATGA | 1.16 | 2.88 | 0.417 | 0.0962 | 3.94 | 4.14 | 1.76 | 4.94 | 2.24 | 3.54 | 4.09 | 5.06 | 4.28 | 0.392 | 4.73 | 3.5 | 2.26 | 2.68
CGTCAAAGTTAAAGGTAACGTAACAGAAAGCAGC | 0.379 | 1.17 | 0.513 | 0.594 | 0.332 | 0.394 | 0.0362 | 0.981 | 0.438 | 1.02 | 0.442 | 0.799 | 0.833 | 0.0376 | 0.816 | 0.694 | -0.0792 | -0.165
ACTAGTTGGTCAGCTGAGGTCACACAAAATTCGG | 1.6 | 2.89 | 0.792 | 0.409 | 3.4 | 5.63 | 2.18 | 4.78 | 1.17 | 3.87 | 4.3 | 4.32 | 4.78 | 1.52 | 4.23 | 5.01 | 5.35 | 3.83
ATATGTAGGTTAGCGGGGGTCATTCAGACTAGGC | 7.07 | 6.87 | 5.31 | 9.65 | 3.57 | 6.34 | 3.48 | 5.77 | 1.94 | 3.55 | 4.17 | 5.25 | 4.26 | 2.7 | 6.22 | 4.82 | 2.75 | 5.45
ATCGAAAGGTCGACGAGGTGAGAATACACCGTTT | 0.716 | 2.39 | 0.449 | 1.17 | 2.15 | 3.29 | 0.612 | 4.11 | 0.753 | 4.1 | 3.04 | 4.56 | 4.16 | 1.15 | 4.87 | 4.05 | 0.736 | 0.942
CGTCCAAGGTCAGAGAGGTCAGTGACTGCCGAGT | 3.1 | 3.54 | -0.0571 | -1.2 | 5.16 | 6.06 | 11.3 | 5.75 | 2.55 | 5.28 | 5.15 | 6.31 | 6.93 | 3.54 | 5.25 | 4.26 | 2.58 | 5.42
GGAACTAGGGCAAAGTTGATAGCATCTGTCGACG | 7.94 | 7.8 | 3.88 | 2.6 | 2.98 | -0.217 | -0.423 | 0.0303 | -0.192 | 1.48 | 0.866 | 1.07 | 1.15 | 0.644 | 0.592 | 0.234 | -0.621 | -0.235
TCATATAGGTTAAGGTGAAAGTCGAACGATATGA | 4.9 | 4.89 | 1.69 | 1.29 | 1.49 | 1.04 | -0.203 | 2.19 | 0.984 | 2.49 | 1.66 | 2.3 | 2.08 | 0.797 | 2.45 | 3.33 | 2.71 | 0.253
ACTAGTTGGTCAGCTGAGGTCACACTCAATTCGG | 1.55 | 2.58 | 0.716 | -0.0108 | 1.84 | 5.39 | 1.85 | 4.51 | 0.596 | 3.54 | 4.47 | 3.93 | 4.09 | 1.5 | 3.92 | 5.01 | 4.85 | 3.27
CCAGACAGGTGAAAGGTAACTCACTCTGGTACGC | 2.36 | 3.27 | -0.16 | 0.145 | 1.28 | 0.983 | 0.186 | 1.84 | 0.159 | 1.26 | 0.88 | 1.34 | 0.948 | 0.0725 | 2.37 | 1.03 | -0.0395 | -0.0544
ACTCGGAGGACAAAGGTCAGAACTACGCCAGTGA | 0.613 | 3.35 | 0.492 | -0.388 | 4.36 | 3.9 | 0.428 | 4.98 | 2.66 | 4.04 | 3.96 | 5.75 | 4.61 | 1.08 | 4.75 | 3.28 | 0.786 | 0.984
TCTTGTAGATCAAAGCTTAAGAAAGCCGAAGCCT | 1.63 | 0.218 | -0.031 | -0.413 | -0.405 | -0.275 | -0.758 | -0.177 | -0.517 | -0.506 | -0.931 | -0.422 | -0.665 | 0.503 | -0.173 | -0.444 | -1.01 | -0.74
